Measurements as given in PubChem BioAssay AID1672 (Johns Hopkins Ion Channel Center, 2009).
Out of some 310,000 compounds screened, about 2,600 (0.84%) were called active. The sample holds actives, similar compounds and a random draw of the others, so the mix is not that of the screen. Values without a mark were called inactive.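 The calls were made as follows: active = fluorescence ratio B-score at or below minus 3 SD of library scores, with starting-brightness B-score within 2 SD (cut at about -4.2 in these data); inactive = the rest.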

target: Inward rectifier potassium channel 2 (Mus musculus) (UniProt P35561); assay: blocks the mouse Kir2.1 inward-rectifier potassium channel (AID 1672); settings: HEK293-Kir2.1, FluxOR thallium flux fluorescence; at 10 µM; hits give low values;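 also: channel flux triggered by added potassium and thallium sulfate stimulus; B-score of peak minus minimum fluorescence over baseline after thallium stimulus; more negative B-score means stronger Kir2.1 block with less thallium influx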
Sequence (P35561 whole entry, looked up): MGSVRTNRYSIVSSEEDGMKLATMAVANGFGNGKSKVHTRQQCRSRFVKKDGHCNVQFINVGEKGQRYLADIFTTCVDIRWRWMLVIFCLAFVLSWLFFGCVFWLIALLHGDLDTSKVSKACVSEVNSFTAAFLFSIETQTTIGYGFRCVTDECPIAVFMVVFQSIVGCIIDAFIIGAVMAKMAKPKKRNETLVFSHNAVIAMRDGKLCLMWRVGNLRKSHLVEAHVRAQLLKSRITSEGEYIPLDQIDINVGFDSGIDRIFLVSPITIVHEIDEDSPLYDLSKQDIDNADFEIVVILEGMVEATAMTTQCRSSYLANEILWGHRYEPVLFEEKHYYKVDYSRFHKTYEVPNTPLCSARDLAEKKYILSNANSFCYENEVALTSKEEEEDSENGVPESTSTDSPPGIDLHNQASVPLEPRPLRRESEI

SMILES | B-score
COc1ccc(CNC(=O)Cc2ccc(-c3ccccc3)cc2)cc1OC | 0.77
CC(=O)Nc1ccc(C(=O)Nc2cccc(S(=O)(=O)NC3=NCCC3)c2)cc1 | -0.82
CCOc1ccc(NS(=O)(=O)c2ccc(C(=O)NC3CCN(Cc4ccccc4)CC3)cc2)cc1 | -0.37
Cc1ccc2c(C)c(C(=O)N3CCN(c4ccncc4)CC3)oc2c1C | -0.57
Cc1cccc2c1N(CCOc1ccccc1)C(=O)C2=O | -0.18
CC1CCN(c2ccc(-c3ccc(NC(=O)c4ccco4)cc3)nn2)CC1 | 2.11
O=C(NCCC1CCCCN1S(=O)(=O)c1cccs1)C(=O)Nc1ccc(F)cc1F (stereo not given) | -1.66
S=C(Nc1ccc(Br)cc1)NC1CCN(Cc2ccccc2)CC1 | -9.22 (active)
CCOc1cc2ccccc2cc1C(=O)Nc1ccccn1 | 1.1
CCc1noc(C)c1C(=O)Oc1ccc(N(C)S(=O)(=O)c2ccc(C)c(C)c2)cc1 | -0.66
O=C(CNC(=O)C12CC3CC(CC(C3)C1)C2)OCC(=O)N1CCCCC1 | 1.97
Cc1cc(C)c(-c2csc(NC(=O)CCCc3nc4ccccc4c(=O)[nH]3)n2)c(C)c1 | 0.9
CCOC(=O)c1c(C)[nH]c(C(=O)OCC(=O)N2CCCC2=O)c1C | -0.25
Cc1cc(Nc2ccc(Br)cc2)nc2ccccc12 | -0.01
CC(C)(C)CC(C)(C)NCC(O)COCCOc1ccc(Br)cc1 (stereo not given) | -6.18 (active)
CN(/N=C/c1ccccc1)C(=S)c1ccccc1 | 1.83
Cc1c(NC(=O)C(C)OC(=O)c2c3c(nc4ccccc24)CCC(C)C3)c(=O)n(-c2ccccc2)n1C (stereo not given) | 0.01
Cc1cc(C)c(C)c(S(=O)(=O)Nc2ccc(O)cc2)c1C | -9.99 (active)
C=CCN(c1ccc(Cl)cc1)S(=O)(=O)c1cccc(C(=O)OCC(=O)N(C)C)c1 | -4.24 (active)
CN(C)CCOCCOc1ccc(Cl)c2ccccc12 | -5.07 (active)
O=S(=O)(ON(c1ccccc1)S(=O)(=O)c1ccccc1)c1ccccc1 | -1.37
CCOc1ccc(NS(=O)(=O)c2cc(C)c(C)cc2C)cc1 | -1.54
O=C(CSc1nc2ccccc2c(=O)n1CCCO)N1CCc2ccccc21 | 0.73
COc1ccccc1NC(=O)C(C)OC(=O)c1ccc(-n2cnnn2)cc1 (stereo not given) | 1.19
Cc1cc(C)c(C)c(S(=O)(=O)Nc2cccnc2)c1C | -0.73
